{
  "source": "PubChem BioAssay AID1508600",
  "about": "(Functional Genomics Laboratory (NCATS/FGL), 2020)",
  "note": "The campaign covered roughly 53,000 sequences. About 3,700 (7%) were called active. The sample as a whole holds a higher share of actives than the screen did. Unmarked numbers belong to inactive results.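 The calls were made as follows: active = gene knockdowns whose robust z-score for IL-1 alpha signal is at least 2 or at most -2, so actives lie on both sides; inactive = the rest.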",
  "data": [
    {"assay": "Components of the Cytosolic LPS Sensing Pathway: Gene Identification via Genome-wide siRNA Screen;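 also: robust z of the log signal after scaling to non-targeting control siRNA wells of the plate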", "conditions": "RAW264.7 macrophages, IL-1a HTRF, actives lie on both sides, screened at 100 nM (by protocol), cells primed 5 h with Pam3CSK4 first", "how_it_was_run": "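Cells (RAW264.7, 1×10^4 per well) were transfected with siRNA at 100 nM and cultured 48h at 37 degrees C. Pam3CSK4 was added for 5 hours; LipidA transfection followed for 24 hour. IL-1a was then measured by HTRF.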", "values": [
      {"sequence": "CGAGCUAACAGCAUUGCUGTT against Ajuba", "z-score": 0.532},
      {"sequence": "GGGCACACGUACCAACUAUTT against Mib2", "z-score": -0.458},
      {"sequence": "GGAACUAAAUAUCCCUAUGTT against Polr3gl", "z-score": -1.26},
      {"sequence": "GGAAUUCUUGAAGAUUCCCTT against Ptpn7", "z-score": 0.884},
      {"sequence": "GGGCAAUGUUUGUCACUAATT against Akr1b10", "z-score": 1.55},
      {"sequence": "GCCCUUUCCGUCUGAAAUCTT against Hydin", "z-score": "2.06 (active)"},
      {"sequence": "GGGUUCAACACAGCCAAUGTT against Fam151a", "z-score": 0.987},
      {"sequence": "CCUACCACAACAUGUAUCCTT against S100a11", "z-score": "2.25 (active)"},
      {"sequence": "GGGAGGGAUGCAGUAAAUGTT against Acaa1a", "z-score": -0.337},
      {"sequence": "GGACCAGAAACCGUGAUAATT against Immp2l", "z-score": "3.96 (active)"},
      {"sequence": "GGUGACUGACAGCUGCCAATT against Prima1", "z-score": 0.0318},
      {"sequence": "UAGCCACUCAUCAUUCUAATT against Gm10319", "z-score": 0.964},
      {"sequence": "GGAGAUUAUUAACUUCACCTT against Hcn3", "z-score": -0.895},
      {"sequence": "GGAGAUCAGCAGUUCAUUUTT against Csprs", "z-score": -1.66},
      {"sequence": "GGUCUGCUCAAUGCUAUCATT against Olfr918", "z-score": -1.47},
      {"sequence": "CCGACAGACUCACAUACUGTT against Trex1", "z-score": -0.942},
      {"sequence": "GGAGUUACGGGAUUCCGUUTT against Kras", "z-score": 1.7},
      {"sequence": "CCAUUUUUGCUCAAUUUGCTT against Eif1ax", "z-score": -0.943},
      {"sequence": "CCAAUCUCCUGUUGUUAAATT against Mlf1", "z-score": 0.557},
      {"sequence": "CCCGAACCUUAGUAAAUGUTT against Psmd8", "z-score": 0.308},
      {"sequence": "CGAACUUCCAAAAAGUUCATT against A430005L14Rik", "z-score": -0.498},
      {"sequence": "GCUAAUCCAGGACUGUUUATT against Trim14", "z-score": -1.66},
      {"sequence": "GGCACUGUUCGGCAAGAAGTT against Trappc5", "z-score": "-2.1 (active)"},
      {"sequence": "GGACAAUGUGGUGCUGUCCTT against Slc34a3", "z-score": 0.492},
      {"sequence": "GGCUACAGCCGUCAAAGAUTT against R74862", "z-score": -0.091},
      {"sequence": "GGCAUAGCUGGUCUGAAGATT against Slc3a2", "z-score": "2.06 (active)"},
      {"sequence": "GGAAGACUUUGAAUACCACTT against Slc4a2", "z-score": 0.457},
      {"sequence": "GGAACUAAAUCUUCCAUCCTT against Chit1", "z-score": -1.02},
      {"sequence": "GCAACUUGGCUACAAUUACTT against Dct", "z-score": 0.987},
      {"sequence": "CUUAGUGCUCUGGGAGCAGTT against Ms4a5", "z-score": 0.487},
      {"sequence": "CCUACAACGAACGGGAGAATT against Dpm1", "z-score": 0.408},
      {"sequence": "GCAUGCAAAUCUCCUCUAATT against Sema3b", "z-score": -0.116},
      {"sequence": "GGAGACCUUACCACUUGAATT against Ephx1", "z-score": -1.2},
      {"sequence": "GCACUUGCUUCAAGUAAUATT against Ankrd52", "z-score": -0.0516},
      {"sequence": "GCAGGUGAAAGUGCAGAUCTT against Timm13", "z-score": "3.35 (active)"},
      {"sequence": "GCCAUAUAUCUGCUAUCAUTT against Clvs2", "z-score": "2.34 (active)"},
      {"sequence": "GGACAUGUCCGAAUACUACTT against Pdss1", "z-score": "2.34 (active)"},
      {"sequence": "GCACUGUGAAUUUGUCAUUTT against Umps", "z-score": 1.22},
      {"sequence": "AUUGUAGCAGUGAAUUGGATT against Pdia6", "z-score": -0.121},
      {"sequence": "GGGUAUUGCUGGACAACGUTT against Col1a1", "z-score": "3.85 (active)"},
      {"sequence": "GGAAAUAGACACCAAGAGCTT against Mau2", "z-score": -1.64},
      {"sequence": "GGACGUGUAGCUUGGAAUATT against Rnf26", "z-score": "5.33 (active)"},
      {"sequence": "GCGAUGAUAAGUGCCUGGUTT against Stk31", "z-score": -1.58},
      {"sequence": "GCUCUGAUCAUUUGACUUGTT against Ovca2", "z-score": 0.128},
      {"sequence": "GGACAGUAUAGUGGAGAUCTT against Fgf22", "z-score": 1.66},
      {"sequence": "GCAACGAGCAAAAAGCAUGTT against Htr2a", "z-score": -0.794},
      {"sequence": "GGAGAUCUGCUCUAAUUAUTT against Eif1ax", "z-score": "2.21 (active)"},
      {"sequence": "GCUGAAGUUUACUAUAACATT against Marco", "z-score": 0.565},
      {"sequence": "CCAAUGUGCGAGCAAAGAUTT against Arid5a", "z-score": "2.48 (active)"},
      {"sequence": "GGUAACUGGUGUCAUUUAATT against Zfp474", "z-score": 0.619},
      {"sequence": "GGGCCUGUAAUGGUGUACATT against B230317F23Rik", "z-score": "2.56 (active)"},
      {"sequence": "GAUCACACUGAAAUCAUCATT against Nudt11", "z-score": -1.71},
      {"sequence": "GGUCCUUAGGUGACCUCCUTT against Lrrc20", "z-score": -0.249},
      {"sequence": "CGAAAUUGUGAUGAUGAACTT against Mast1", "z-score": -0.799},
      {"sequence": "CCUGUGCUCUGAGUUUGGCTT against Tmem270", "z-score": 0.00319},
      {"sequence": "GGCAACCAGUCUCAUCAAUTT against Scgb1b27", "z-score": -0.927},
      {"sequence": "GGGUCAGAACACGUACGAGTT against Gnaz", "z-score": 1.06},
      {"sequence": "GGAGGAACCUCAGAAACAGTT against Knstrn", "z-score": "-2.19 (active)"},
      {"sequence": "GGAGGAUUCCCUCUAUAUUTT against Slc33a1", "z-score": 0.118},
      {"sequence": "GCCGGAUAACAUCAGACACTT against Rmnd1", "z-score": -0.146},
      {"sequence": "GGACAAUAGGAGCCUUUAATT against Vmn1r211", "z-score": 0.125},
      {"sequence": "GGAGAAAGUCAUCUUUGAUTT against Cdk5rap2", "z-score": -0.41},
      {"sequence": "GGCUCUGUUCUCCACAUUGTT against Phf5a", "z-score": -1.6},
      {"sequence": "GGUGUACAGAUCUGUCUGGTT against Dkk1", "z-score": "2.33 (active)"},
      {"sequence": "CCCUCAUUCUCUAGCGUGATT against H2-K1", "z-score": -1.07},
      {"sequence": "GGCCGCCAUUUUGGCAAGATT against Fbxo27", "z-score": "3.41 (active)"},
      {"sequence": "GGUGUUUGGGAAAGGUCUGTT against Trpm1", "z-score": -1.33},
      {"sequence": "GGAUGCUGAUUUAAAGACUTT against Rai14", "z-score": 1.69},
      {"sequence": "CGCUAUGAGGCAGCUAAUUTT against Psma6", "z-score": "-2.27 (active)"},
      {"sequence": "GCCCAUUGAUCCGGAGUAATT against Dusp28", "z-score": 0.252},
      {"sequence": "GGAGAUUUUGGUGGCUAUUTT against Uqcrfs1", "z-score": -1.1},
      {"sequence": "GCAAGACCGAAGUCACGGATT against Krt19", "z-score": "2.87 (active)"},
      {"sequence": "GGGAAUUUUGGAAGAGUCUTT against F630003A18Rik", "z-score": "-3.23 (active)"},
      {"sequence": "GCAGAUCAAUGGAUUCACCTT against Olfr57", "z-score": -1.51},
      {"sequence": "GGACAAGUACGGAAAGCCCTT against Hdgfl2", "z-score": 0.196},
      {"sequence": "GGAGACAAAGCAUUAUCUATT against Usp33", "z-score": -0.366},
      {"sequence": "GGCUUUUCAGCAGGUUUAATT against Ube2g1", "z-score": "5.04 (active)"},
      {"sequence": "GGGAAUAAAAAGGAUCACUTT against Rab39", "z-score": 1.27},
      {"sequence": "GGAUUCUCCAGACACCUUGTT against Styxl1", "z-score": -0.704},
      {"sequence": "GGUGGAAUGAAAGAACAAGTT against Klhl13", "z-score": 1.74},
      {"sequence": "GGAGCUCUCAUCCUACUAUTT against Eif4ebp3", "z-score": -0.0855},
      {"sequence": "GCUAAUAACUGUUCACAUATT against Magi1", "z-score": 1.97},
      {"sequence": "CGGCUCAUCCGAUAUAUCCTT against Hcn2", "z-score": -1.39},
      {"sequence": "GGUACAACAGACUAUGCAATT against Snai1", "z-score": 0.886},
      {"sequence": "GGCACUUUCGGGAAUUCACTT against Nup160", "z-score": "-2.5 (active)"},
      {"sequence": "GCAAUGAACUAUGAAGGCATT against Npm1", "z-score": -0.32},
      {"sequence": "GGUGAACUGGUCUACAACATT against Muc2", "z-score": 0.34},
      {"sequence": "GGCAGUAAAUAGUAAGAAATT against Ccr9", "z-score": -0.716},
      {"sequence": "GAUUCUUACUUUGGUCUACTT against Olfr9", "z-score": 0.62},
      {"sequence": "GGCAGACAUCACAAUGGCUTT against Hemgn", "z-score": -0.201},
      {"sequence": "GGUGGAAUACUUGGAGCAGTT against Gstm4", "z-score": "2.98 (active)"},
      {"sequence": "GGAAGGACUAUUUUCUUUCTT against Trak1", "z-score": 1.5},
      {"sequence": "GCAUCCUACUUCUCAACUUTT against Ceacam12", "z-score": 0.328},
      {"sequence": "GGAAUAAAGAAUGGUAUACTT against Zfp280d", "z-score": -0.0544},
      {"sequence": "GGUGUCGAGAAGCCUCAAATT against Arhgap24", "z-score": -0.617},
      {"sequence": "GGGAAAGACUGGAAAUCUUTT against Tmod3", "z-score": 0.515},
      {"sequence": "GGUUCUAGGCAGUUUGAUATT against Tlnrd1", "z-score": 1.64},
      {"sequence": "CGAGCACUAUUUUGGAUUATT against Usp12", "z-score": 0.0102},
      {"sequence": "CCUAUACACCCAUUUUUAATT against Arl2bp", "z-score": 0.163},
      {"sequence": "GCCUUCUUAACUUCAUCACTT against Taar5", "z-score": 1.16},
      {"sequence": "GCUGUUACCUUGACGAAUATT against Tsc2", "z-score": 1.32},
      {"sequence": "GCUGUCCUUCUAUAACCCATT against Frmd5", "z-score": -1.68},
      {"sequence": "GGUGAUAGUACUGUCAGCCTT against Olfr1225", "z-score": -0.517},
      {"sequence": "GACUGAACAGAUCUACUCUTT against Klra7", "z-score": -0.413},
      {"sequence": "ACCUUUUCAAAUCUGUGCGTT against Uts2b", "z-score": -0.928},
      {"sequence": "GUAUUGUCAUCAUCAUUUCTT against Olfr910", "z-score": 0.115},
      {"sequence": "GGAAGAUUCCGACUUUAUUTT against Irs4", "z-score": 0.69}
    ]}
  ]
}
